# Assay results taken from the supplement of paper PMC9262897, “Low-cost anti-mycobacterial drug discovery using engineered E. coli” (Nature Communications, 2022).
# Counter-ions that a name gives are not always drawn. ± gives the standard deviation of the averaged measurements.
# System: E. coli TESEC Mtb Alr
# Test: growth (OD600 after 10 h); higher = more growth (less inhibition)
# Settings: arabinose 10000000 nM; compound 0.1 mM; raw OD600 reference: median of DMSO wells […], cell-free background 0.052
# Protocol: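 TESEC Mtb Alr E. coli (ΔaraC ΔtolC ΔentC Δalr ΔdadX, arabinose-inducible Mtb Alr) or the Alr+ wild-type control strain, grown in defined M9-fructose medium without D-alanine in 96-well plates with Prestwick library compounds at 0.1 mM and 1% DMSO. Low Alr induction is 0.1 µM arabinose and high induction is 10 mM arabinose.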
row,SMILES,growth
1,Cc1nnc(NS(=O)(=O)c2ccc(N)cc2)s1 [Sulfamethizole],0.33 ± 0.011
2,CCC1=C(C)CN(C(=O)NCCc2ccc(S(=O)(=O)NC(=O)N[C@H]3CC[C@H](C)CC3)cc2)C1=O [Glimepiride],0.193 ± 0.014
3,CC1CC(OC(=O)c2ccccc2O)CC(C)(C)C1 (stereo not given) [Homosalate],0.332 ± 0.016
4,CCCN(CCC)C(=O)C(CCC(=O)O)NC(=O)c1ccccc1 (stereo not given) [Proglumide],0.376 ± 0.033
5,NCCc1ccc(O)c(O)c1 [Dopamine hydrochloride],0.333 ± 0.0035
6,OCCN1CCN(CCCN2c3ccccc3Sc3ccc(Cl)cc32)CC1 [Perphenazine],0.0538 ± 0.00074
7,CCN(CC)CCOC(=O)C1(C2CCCCC2)CCCCC1 [Dicyclomine hydrochloride],0.11 ± 0.003
8,Cc1cc(-c2ccccc2)nnc1NCCN1CCOCC1 [Minaprine dihydrochloride],0.318 ± 0.029
9,CCC1(C)CC(=O)NC1=O (stereo not given) [Ethosuximide],0.368 ± 0.019
10,COc1nc(C)nc(Cl)c1NC1=NCCN1 [Moxonidine],0.342 ± 0.02
11,COC(=O)Nc1nc2cc(C(=O)c3cccs3)ccc2[nH]1 [Nocodazole],0.382 ± 0.044
12,CCN(CC)C(=O)/C(C#N)=C/c1cc(O)c(O)c([N+](=O)[O-])c1 [Entacapone],0.0695 ± 0.0028
13,CCN(CC)CCOC(=O)C(c1ccccc1)C1CCCCC1 (stereo not given) [Drofenine hydrochloride],0.168 ± 0.058
14,Cc1c(Cl)cccc1Nc1ncccc1C(=O)O [Clonixin Lysinate],0.173 ± 0.026
15,Cn1cnc2c1c(=O)[nH]c(=O)n2C [Theobromine],0.365 ± 0.022
